Data as given in ChEMBL document CHEMBL3988442, “University of Dundee, Small-Polar-MMV Screening Library” (2021).
For some of these results: Potency and affinity values are given separately.

Experiments:
Parameters in all cases: scale not given: direction of the effect not stated beside the values
[1] = biological target: Protein translocase subunit SecA (Escherichia coli (strain K12)) (UniProt P10408); assay: Assay to Identify E. coli SecA ATPase Inhibitors; type: functional; conditions: 30 µM
Protein translocase subunit SecA (Escherichia coli (strain K12)), sequence (P10408 whole entry): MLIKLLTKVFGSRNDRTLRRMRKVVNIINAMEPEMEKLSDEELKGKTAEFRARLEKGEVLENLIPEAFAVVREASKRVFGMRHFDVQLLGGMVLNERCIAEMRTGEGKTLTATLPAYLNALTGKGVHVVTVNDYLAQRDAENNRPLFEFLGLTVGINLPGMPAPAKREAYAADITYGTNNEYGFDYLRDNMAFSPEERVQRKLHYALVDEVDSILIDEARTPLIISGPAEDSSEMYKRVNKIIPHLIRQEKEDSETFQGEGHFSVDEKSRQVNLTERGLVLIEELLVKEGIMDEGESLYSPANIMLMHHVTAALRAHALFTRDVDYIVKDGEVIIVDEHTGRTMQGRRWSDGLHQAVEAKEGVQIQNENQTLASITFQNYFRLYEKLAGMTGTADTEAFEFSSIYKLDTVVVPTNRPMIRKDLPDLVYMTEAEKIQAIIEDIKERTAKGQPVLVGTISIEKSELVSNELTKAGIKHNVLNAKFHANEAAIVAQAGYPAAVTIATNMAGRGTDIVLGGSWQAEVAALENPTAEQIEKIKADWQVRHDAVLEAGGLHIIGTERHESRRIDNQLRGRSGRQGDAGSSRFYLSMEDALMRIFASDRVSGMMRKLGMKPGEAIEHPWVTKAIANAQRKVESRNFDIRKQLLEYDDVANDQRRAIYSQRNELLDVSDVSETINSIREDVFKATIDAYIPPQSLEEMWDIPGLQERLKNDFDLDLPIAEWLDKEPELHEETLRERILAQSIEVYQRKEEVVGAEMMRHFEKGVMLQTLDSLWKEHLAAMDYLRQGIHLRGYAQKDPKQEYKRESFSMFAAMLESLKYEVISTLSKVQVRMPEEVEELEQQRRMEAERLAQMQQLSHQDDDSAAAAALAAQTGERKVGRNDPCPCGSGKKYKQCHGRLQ

[2] = biological target: T1, Ubiquitin-activating enzyme e1, putative (Leishmania donovani (strain BPK282A1)) (UniProt E9BSI1); assay: Leishmania donovani Ubiquitin Activating Enzyme (LdE1); type: functional; conditions: 30 µM
T1 sequence (whole entry): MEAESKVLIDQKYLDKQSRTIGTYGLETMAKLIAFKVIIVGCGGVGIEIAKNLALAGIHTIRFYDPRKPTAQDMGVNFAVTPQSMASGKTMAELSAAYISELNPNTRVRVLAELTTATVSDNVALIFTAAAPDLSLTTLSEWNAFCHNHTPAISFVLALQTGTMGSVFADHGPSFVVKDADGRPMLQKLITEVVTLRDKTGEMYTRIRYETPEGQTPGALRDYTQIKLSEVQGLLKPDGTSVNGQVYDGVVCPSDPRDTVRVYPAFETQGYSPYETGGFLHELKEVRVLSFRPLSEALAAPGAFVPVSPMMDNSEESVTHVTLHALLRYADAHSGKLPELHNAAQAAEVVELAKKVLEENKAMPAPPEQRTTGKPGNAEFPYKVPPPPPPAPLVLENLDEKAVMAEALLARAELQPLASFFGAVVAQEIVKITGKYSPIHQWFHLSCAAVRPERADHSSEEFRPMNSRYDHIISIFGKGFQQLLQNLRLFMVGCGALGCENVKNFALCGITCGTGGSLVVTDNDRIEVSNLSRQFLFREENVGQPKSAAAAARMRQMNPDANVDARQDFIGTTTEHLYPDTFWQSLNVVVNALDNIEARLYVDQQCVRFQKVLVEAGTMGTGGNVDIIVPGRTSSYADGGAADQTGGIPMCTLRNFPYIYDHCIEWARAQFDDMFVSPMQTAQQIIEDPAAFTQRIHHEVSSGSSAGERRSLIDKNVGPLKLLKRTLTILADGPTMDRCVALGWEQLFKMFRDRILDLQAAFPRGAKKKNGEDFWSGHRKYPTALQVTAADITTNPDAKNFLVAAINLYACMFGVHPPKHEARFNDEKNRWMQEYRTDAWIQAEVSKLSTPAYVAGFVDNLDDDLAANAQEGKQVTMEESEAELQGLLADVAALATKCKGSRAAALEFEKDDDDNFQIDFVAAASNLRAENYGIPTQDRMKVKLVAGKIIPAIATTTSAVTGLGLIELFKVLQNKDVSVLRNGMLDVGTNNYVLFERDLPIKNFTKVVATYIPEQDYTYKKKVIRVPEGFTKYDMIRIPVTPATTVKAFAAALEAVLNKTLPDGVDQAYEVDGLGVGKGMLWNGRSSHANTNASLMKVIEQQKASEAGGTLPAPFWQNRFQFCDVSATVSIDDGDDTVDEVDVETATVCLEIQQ

[3] = biological target: AMP-activated protein kinase, AMPK (Homo sapiens) (UniProt P54646+O43741+P54619+Q9UGJ0+Q9Y478+Q13131+Q9UGI9); assay: AMP-dependent Kinase enzyme assay. An in vitro enzyme assay that detects ADP turnover that is directly proportional to AMPK activity. This uses naive AMPK that is activated during the assay with MK-8722; type: functional; conditions: 30 µM
[4] = biological target: Sialic acid-binding Ig-like lectin 9 (Homo sapiens) (UniProt Q9Y336); assay: Hs-Siglec9 ALPHAscreen SOP 20170721; conditions: 10 µM
Sialic acid-binding Ig-like lectin 9 (Homo sapiens), sequence (Q9Y336 whole entry): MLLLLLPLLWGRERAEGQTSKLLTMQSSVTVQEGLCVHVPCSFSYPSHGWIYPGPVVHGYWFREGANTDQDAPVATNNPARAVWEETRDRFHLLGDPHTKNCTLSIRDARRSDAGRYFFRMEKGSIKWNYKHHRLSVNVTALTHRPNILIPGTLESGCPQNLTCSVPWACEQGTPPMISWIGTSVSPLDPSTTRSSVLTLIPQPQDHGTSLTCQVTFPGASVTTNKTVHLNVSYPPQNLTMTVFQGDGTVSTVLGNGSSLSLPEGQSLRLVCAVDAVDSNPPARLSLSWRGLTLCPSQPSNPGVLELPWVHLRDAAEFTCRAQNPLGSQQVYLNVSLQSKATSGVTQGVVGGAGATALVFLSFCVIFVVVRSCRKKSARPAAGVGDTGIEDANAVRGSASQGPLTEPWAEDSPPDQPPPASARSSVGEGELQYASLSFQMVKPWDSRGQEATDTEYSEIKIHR

Trypanosoma cruzi = assay: Trypanosoma cruzi phosphomannomutase and mannose-1-phosphate guanylyltransferase assay; type: functional; conditions: 10 µM
[5] = biological target: T2, Arginase-2, mitochondrial (Homo sapiens) (UniProt P78540); assay: in vitro enzyme assay to detect the production of urea directly proportional to the activity of Arginase II; type: functional; conditions: 33.3 µM; also: in the data most compounds retested in dose-response had high values
T2 sequence (whole entry): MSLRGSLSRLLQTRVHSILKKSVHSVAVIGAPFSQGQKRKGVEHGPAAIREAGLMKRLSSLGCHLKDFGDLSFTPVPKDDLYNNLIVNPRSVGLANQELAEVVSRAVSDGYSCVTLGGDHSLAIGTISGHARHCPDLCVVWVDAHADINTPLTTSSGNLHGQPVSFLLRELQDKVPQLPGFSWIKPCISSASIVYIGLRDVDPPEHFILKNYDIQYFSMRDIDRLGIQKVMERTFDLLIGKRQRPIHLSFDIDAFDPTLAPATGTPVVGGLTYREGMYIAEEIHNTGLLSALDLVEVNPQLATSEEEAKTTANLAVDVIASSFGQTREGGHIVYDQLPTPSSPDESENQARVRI

[6] = biological target: T3, Proteasome subunit beta (Trypanosoma cruzi) (UniProt O96673); assay: Trypanosoma cruzi proteasome chymotrypsin-like activity (TcProtChymo) assay.; also: in the data most compounds retested in dose-response had high values; type: functional; conditions: 9.37 µM
T3 sequence (whole entry): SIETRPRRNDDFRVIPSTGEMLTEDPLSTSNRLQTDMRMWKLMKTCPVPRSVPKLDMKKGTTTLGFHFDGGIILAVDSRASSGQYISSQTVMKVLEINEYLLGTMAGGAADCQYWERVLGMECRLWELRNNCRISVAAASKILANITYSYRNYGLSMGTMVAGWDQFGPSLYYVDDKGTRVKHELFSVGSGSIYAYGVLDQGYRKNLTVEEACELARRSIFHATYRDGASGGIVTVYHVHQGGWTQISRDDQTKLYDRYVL

Homo sapiens = organism: Homo sapiens; assay: To identify inhibition of the IFN signalling (Jak-Stat) pathway via expression of an eGFP reporter gene under the control of an IFN-stimulated response element (ISRE) containing MxA promoter.; type: functional; conditions: 30 µM
[7] = biological target: T4, Tyrosyl-tRNA synthetase, putative (Trypanosoma cruzi (strain CL Brener)) (UniProt Q4DSP6); assay: Trypanosoma cruzi tyrosyl tRNA synthetase (TcYRS) _High Tyrosine SOP; type: functional; conditions: 30 µM; also: in the data most compounds retested in dose-response had high values
T4 sequence (whole entry): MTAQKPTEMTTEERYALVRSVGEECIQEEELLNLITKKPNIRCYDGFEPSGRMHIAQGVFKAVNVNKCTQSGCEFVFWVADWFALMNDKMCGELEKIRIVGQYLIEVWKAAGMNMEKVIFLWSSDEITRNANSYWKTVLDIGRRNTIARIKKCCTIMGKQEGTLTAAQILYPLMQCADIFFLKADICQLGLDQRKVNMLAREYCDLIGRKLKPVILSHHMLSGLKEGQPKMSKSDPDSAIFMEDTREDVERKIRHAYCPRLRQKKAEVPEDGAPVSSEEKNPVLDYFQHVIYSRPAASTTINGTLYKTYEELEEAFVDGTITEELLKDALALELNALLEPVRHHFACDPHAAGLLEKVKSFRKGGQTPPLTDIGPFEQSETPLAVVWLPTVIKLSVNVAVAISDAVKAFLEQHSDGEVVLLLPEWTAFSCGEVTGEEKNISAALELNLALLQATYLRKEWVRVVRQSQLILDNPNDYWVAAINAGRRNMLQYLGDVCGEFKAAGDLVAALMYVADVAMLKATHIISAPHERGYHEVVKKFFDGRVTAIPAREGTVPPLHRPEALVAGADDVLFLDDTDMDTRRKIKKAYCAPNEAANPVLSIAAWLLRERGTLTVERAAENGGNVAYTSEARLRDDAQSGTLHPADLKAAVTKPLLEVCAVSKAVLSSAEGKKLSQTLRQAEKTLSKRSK

[8] = biological target: T4, Tyrosyl-tRNA synthetase, putative (Trypanosoma cruzi (strain CL Brener)); assay: Trypanosoma cruzi tyrosyl tRNA synthetase (TcYRS) SOP; type: functional; conditions: 30 µM
[9] = biological target: Chromo domain-containing protein 1 (Saccharomyces cerevisiae (strain ATCC 204508 / S288c) (Baker's yeast)) (UniProt P32657); assay: ScCHD-1 Enzyme Inhibition Assay; type: functional; conditions: 30 µM; also: in the data most compounds retested in dose-response had high values
Chromo domain-containing protein 1 (Saccharomyces cerevisiae (strain ATCC 204508 / S288c) (Baker's yeast)), sequence (P32657 whole entry, the tested form may be a part): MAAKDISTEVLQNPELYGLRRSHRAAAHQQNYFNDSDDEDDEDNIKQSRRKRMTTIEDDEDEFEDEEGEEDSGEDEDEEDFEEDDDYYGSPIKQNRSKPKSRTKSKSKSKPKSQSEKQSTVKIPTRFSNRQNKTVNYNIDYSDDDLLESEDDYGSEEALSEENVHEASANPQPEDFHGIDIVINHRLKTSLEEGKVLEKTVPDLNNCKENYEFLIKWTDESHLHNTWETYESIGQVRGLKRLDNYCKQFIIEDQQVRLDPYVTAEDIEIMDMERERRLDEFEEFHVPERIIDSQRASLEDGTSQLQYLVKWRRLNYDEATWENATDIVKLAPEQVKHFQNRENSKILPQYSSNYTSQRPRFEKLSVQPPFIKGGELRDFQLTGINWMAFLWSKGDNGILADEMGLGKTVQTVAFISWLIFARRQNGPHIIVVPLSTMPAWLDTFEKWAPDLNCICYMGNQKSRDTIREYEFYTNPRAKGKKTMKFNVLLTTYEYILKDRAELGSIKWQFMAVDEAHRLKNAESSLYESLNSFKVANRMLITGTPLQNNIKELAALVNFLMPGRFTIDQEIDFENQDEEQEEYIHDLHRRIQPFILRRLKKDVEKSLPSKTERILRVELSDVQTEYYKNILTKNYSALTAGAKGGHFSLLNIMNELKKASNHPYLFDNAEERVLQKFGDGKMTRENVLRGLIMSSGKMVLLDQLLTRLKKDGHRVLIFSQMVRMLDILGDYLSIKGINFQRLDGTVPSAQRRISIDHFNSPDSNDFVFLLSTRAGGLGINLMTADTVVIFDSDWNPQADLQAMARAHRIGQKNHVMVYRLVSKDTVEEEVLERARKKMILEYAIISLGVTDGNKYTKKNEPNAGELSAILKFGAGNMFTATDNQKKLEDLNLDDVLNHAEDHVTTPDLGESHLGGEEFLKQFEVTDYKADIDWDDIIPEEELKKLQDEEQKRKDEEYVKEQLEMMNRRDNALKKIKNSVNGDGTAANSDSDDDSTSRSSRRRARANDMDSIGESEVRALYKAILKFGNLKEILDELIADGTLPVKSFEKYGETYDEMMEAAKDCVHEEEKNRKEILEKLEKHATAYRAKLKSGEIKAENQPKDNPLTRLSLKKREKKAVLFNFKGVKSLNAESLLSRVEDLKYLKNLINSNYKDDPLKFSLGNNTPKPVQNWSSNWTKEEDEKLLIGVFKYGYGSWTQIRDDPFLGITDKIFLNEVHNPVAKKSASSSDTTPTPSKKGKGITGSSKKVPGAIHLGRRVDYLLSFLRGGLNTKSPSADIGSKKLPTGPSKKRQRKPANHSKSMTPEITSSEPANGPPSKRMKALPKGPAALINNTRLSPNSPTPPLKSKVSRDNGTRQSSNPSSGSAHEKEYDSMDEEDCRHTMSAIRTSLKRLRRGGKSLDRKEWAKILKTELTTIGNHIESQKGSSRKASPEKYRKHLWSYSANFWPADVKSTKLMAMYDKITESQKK

Row | SMILES | Percent Effect [1] | Percent Effect [2] | Percent Effect [3] | Percent Effect [4] | Percent Effect (Trypanosoma cruzi) | Percent Effect [5] | Percent Effect [6] | Percent Effect (Homo sapiens) | Percent Effect [7] | Percent Effect [8] | Percent Effect [9]
1 | CCn1cc(NC(=O)C2CCN(Cc3ccccc3C#N)CC2)cn1 | -3.86% | 8.86% | 6.54% | 0.163% | -3.79% | 1.5% | 7.03% | 11.2% | 9.38% | 20.2% | -6.33%
2 | Cc1nn(C)c(N2CCOCC2)c1CNC(C)c1cccnc1 (stereo unspecified) | -3.55% | 6.94% | -10.5% | 21.7% | 2.62% | 7.95% | 11.4% | -22.8% | 3.16% | 10.3% | -6.39%
3 | COc1c(C2CCCN2C(=O)c2csc(C(C)C)n2)c(C)nn1C (stereo unspecified) | -5.84% | 5.2% | 2.93% | 11.7% | 0.187% | 1.07% | -5.91% | 8.75% | 3.88% | 9.76% | 0.696%
4 | CCN(C(=O)COC)C(c1cccnc1)c1ccc2c(c1)CCO2 (stereo unspecified) | 2.93% | 2.74% | 0.259% | 5.98% | -8.13% | -1.2% | 19.8% | 5.88% | 9.38% | 11.1% | -1.24%
5 | CSC(C)(C)CNC(=O)NC1CCSCC1 | -4.83% | 13.3% | -5.19% | 18.2% | 8.47% | 5.73% | 6.63% | 4.48% | 0.546% | 11.1% | -6.59%
6 | O=C(CCc1cc2n(n1)CCCN(Cc1ccccc1F)C2)NC1CC1 | -3.75% | 1.39% | 1.32% | 0.0735% | 6.71% | -2.21% | 10.2% | -26.8% | 2.1% | 5.13% | -4.12%
7 | CS(=O)(=O)N1CCC(Oc2ccc(C(=O)N3CCSCC3)cc2Cl)CC1 | -2.47% | 9.72% | 3.27% | 18.5% | 4.37% | -2.21% | 3.86% | 25.7% | 3.16% | 7.69% | -2.42%
8 | O=c1nc(CNc2ccccc2)[nH]n1Cc1ccccc1 | -3.5% | 7.89% | 10.7% | 0.216% | -4.58% | -1.18% | 19.5% | 3.25% | 9.57% | 13% | -4.75%
9 | COC(=O)c1cccc(NC(=O)CCn2nc(-c3cccs3)oc2=O)c1 | -5.54% | 10.8% | 11.1% | -7.27% | -5.11% | -4.25% | 5.92% | 7.13% | 0% | 6.1% | -3.3%
10 | N#Cc1c(F)cccc1N1CCC(NS(=O)(=O)c2cccs2)CC1 | 0.0864% | -11% | 24.6% | -2.85% | -9.6% | -0.455% | 14% | 34.2% | -15.1% | -20% | -4.33%
11 | Cc1nc(C)n(C2CCCN(C(=O)c3ccc(N(C)C)nn3)C2)n1 (stereo unspecified) | -1.66% | -5.2% | 4.94% | -6.86% | 7.35% | -0.632% | 6.06% | -42.5% | 2.86% | 0% | -16.9%
